# Calls of active or inactive are those of the source. The calls were made as follows: active = hit-call score of the fitted dose curve at least 0.9, where 1 is the maximum; inactive = score below 0.9.
# Legend:
# Conditions in all cases: mRNA level, 48 h; actives raise or lower the signal
# [1] = read-out: Protein phosphatase 2A (PPP2R4), PTPA (gene 5524); test: LTEA_HepaRG_PPP2R4: Life Technologies and Expression Analysis (LTEA) Assay for Protein phosphatase 2A (PPP2R4) using HepaRG (AID 2283522)
# Summary of the method: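 HepaRG, 48 h exposure, 8-pt half-log series from 100 uM, 0.5% DMSO vehicle, duplicates. Readout: PPP2R4 mRNA, Fluidigm qRT-PCR, housekeeping-normalized. Bidirectional curve fit vs DMSO baseline.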
# [2] = read-out: Phosphatase and tensin (PTEN), PTEN (gene 5728); test: LTEA_HepaRG_PTEN: Life Technologies and Expression Analysis (LTEA) Assay for Phosphatase and tensin (PTEN) using HepaRG (AID 2283523)
# Summary of the method: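 Expression of PTEN is quantified in the human liver line HepaRG following two days of dosing (top concentration 100 uM, half-log dilutions, 0.5% DMSO). Values derive from bidirectional curve fitting relative to DMSO controls.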
# [3] = read-out: solute carrier (SLC22A1), SLC22A1 (gene 6580); test: LTEA_HepaRG_SLC22A1: Life Technologies and Expression Analysis (LTEA) Assay for solute carrier (SLC22A1) using HepaRG (AID 2283524);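 as to AC50: differentiated human HepaRG liver cells in serum-free induction medium; TaqMan qRT-PCR normalized to ACTB GAPDH and POLR2A housekeeping genes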
# Summary of the method: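 Transcript induction or suppression of SLC22A1 in human HepaRG cultures is scored after 48 h chemical treatment, with DMSO (0.5%) as baseline for bidirectional fitting. Concentrations span eight half-log points topping at 100 uM.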
# [4] = read-out: Pyruvate Dehydrogenase Kinase 4 (PDK4), PDK4 (gene 5166); test: LTEA_HepaRG_PDK4: Life Technologies and Expression Analysis (LTEA) Assay for Pyruvate Dehydrogenase Kinase 4 (PDK4) using HepaRG (AID 2283525)
# Summary of the method: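 Eight-point, half-log concentration series (max 100 uM, 0.5% DMSO) applied to differentiated HepaRG cells for 48 h in duplicate. Endpoint: PDK4 mRNA induction or repression by qRT-PCR against DMSO baseline.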
# [5] = read-out: NAD(P)H dehydrogenase [quinone] 1 (NQO1), NQO1 (gene 1728); test: LTEA_HepaRG_NQO1: Life Technologies and Expression Analysis (LTEA) Assay for NAD(P)H dehydrogenase [quinone] 1 (NQO1) using HepaRG (AID 2283526)
# Summary of the method: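 qRT-PCR read-out (Fluidigm TaqMan), normalized to three housekeeping genes, after 48 h chemical exposure of HepaRG cells. Concentrations: eight points, top 100 uM, half-log steps, 0.5% DMSO vehicle. Gain or loss of signal fitted relative to DMSO.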
# [6] = read-out: Nuclear factor erythroid 2-related factor 2 (Homo sapiens) (UniProt Q16236); test: LTEA_HepaRG_NFE2L2: Life Technologies and Expression Analysis (LTEA) Assay for Nuclear factor erythroid 2-related factor 2 (NFE2L2) Transcription Factor using HepaRG (AID 2283527);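 as to outcome: TaqMan qRT-PCR transcript level normalised to ACTB GAPDH and POLR2A housekeeping genes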
# Summary of the method: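 Human liver HepaRG line treated in duplicate for 48 h with an eight-point series topping at 100 uM. Gene expression of NFE2L2 by qRT-PCR, bidirectionally fitted against the vehicle control.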
# [7] = read-out: succinate dehydrogenase complex iron sulfur subunit B (SDHB), SDHB (gene 6390); test: LTEA_HepaRG_SDHB: Life Technologies and Expression Analysis (LTEA) Assay for succinate dehydrogenase complex iron sulfur subunit B (SDHB) using HepaRG (AID 2283528)
# Summary of the method: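 HepaRG cells (~100,000/well, plated 48 h) exposed in duplicate for 48 h in serum-free induction medium to 8-point half-log series from 100 uM in 0.5% DMSO; mRNA by qRT-PCR normalised to ACTB, GAPDH, POLR2A; bidirectional fit versus DMSO.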
# [8] = read-out: Signal transducer and activator of transcription 3 (Homo sapiens) (UniProt P40763); test: LTEA_HepaRG_STAT3: Life Technologies and Expression Analysis (LTEA) Assay for Signal transducer and activator of transcription (STAT3) using HepaRG (AID 2283529)
# Summary of the method: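 In this transcriptional endpoint, HepaRG cultures receive test chemicals at up to 100 uM for 48 h, tested in duplicate. STAT3 mRNA is normalized to ACTB, GAPDH and POLR2A.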
# [9] = read-out: solute carrier (SLCO1B1), SLCO1B1 (gene 10599); test: LTEA_HepaRG_SLCO1B1: Life Technologies and Expression Analysis (LTEA) Assay for solute carrier (SLCO1B1) using HepaRG (AID 2283530)
# Summary of the method: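 Human HepaRG cultures treated for 48 h with an eight-concentration half-log series topping at 100 uM; SLCO1B1 measured by qRT-PCR and fitted bidirectionally relative to DMSO.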
# [10] = read-out: sulfotransferase 2A1 (SULT2A1), SULT2A1 (gene 6822); test: LTEA_HepaRG_SULT2A1: Life Technologies and Expression Analysis (LTEA) Assay for sulfotransferase 2A1 (SULT2A1) using HepaRG (AID 2283531)
# Summary of the method: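 Gene-expression endpoint in a human liver cell line: SULT2A1 mRNA change after 48 h chemical treatment, curves fitted in both directions relative to 0.5% DMSO vehicle. Concentrations spanned eight half-log steps from 100 uM.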
# Nuclear factor erythroid 2-related factor 2 (Homo sapiens), sequence (Q16236 whole entry, looked up): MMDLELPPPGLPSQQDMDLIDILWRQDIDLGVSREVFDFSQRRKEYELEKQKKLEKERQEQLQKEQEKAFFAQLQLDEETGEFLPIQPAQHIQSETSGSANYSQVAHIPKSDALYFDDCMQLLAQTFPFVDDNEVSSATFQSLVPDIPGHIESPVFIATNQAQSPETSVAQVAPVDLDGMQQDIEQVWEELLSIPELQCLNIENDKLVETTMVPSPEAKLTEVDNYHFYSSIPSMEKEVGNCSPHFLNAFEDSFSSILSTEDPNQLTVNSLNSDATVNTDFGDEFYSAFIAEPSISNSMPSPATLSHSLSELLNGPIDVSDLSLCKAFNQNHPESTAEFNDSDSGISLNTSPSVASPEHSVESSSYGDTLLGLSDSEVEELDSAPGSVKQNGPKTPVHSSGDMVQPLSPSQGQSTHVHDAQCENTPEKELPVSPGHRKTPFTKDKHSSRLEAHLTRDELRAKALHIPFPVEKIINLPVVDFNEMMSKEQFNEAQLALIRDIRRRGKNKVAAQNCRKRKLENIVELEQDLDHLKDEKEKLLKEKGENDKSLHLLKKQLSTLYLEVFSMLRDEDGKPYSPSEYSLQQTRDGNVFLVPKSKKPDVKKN
# Signal transducer and activator of transcription 3 (Homo sapiens), sequence (P40763 whole entry, looked up): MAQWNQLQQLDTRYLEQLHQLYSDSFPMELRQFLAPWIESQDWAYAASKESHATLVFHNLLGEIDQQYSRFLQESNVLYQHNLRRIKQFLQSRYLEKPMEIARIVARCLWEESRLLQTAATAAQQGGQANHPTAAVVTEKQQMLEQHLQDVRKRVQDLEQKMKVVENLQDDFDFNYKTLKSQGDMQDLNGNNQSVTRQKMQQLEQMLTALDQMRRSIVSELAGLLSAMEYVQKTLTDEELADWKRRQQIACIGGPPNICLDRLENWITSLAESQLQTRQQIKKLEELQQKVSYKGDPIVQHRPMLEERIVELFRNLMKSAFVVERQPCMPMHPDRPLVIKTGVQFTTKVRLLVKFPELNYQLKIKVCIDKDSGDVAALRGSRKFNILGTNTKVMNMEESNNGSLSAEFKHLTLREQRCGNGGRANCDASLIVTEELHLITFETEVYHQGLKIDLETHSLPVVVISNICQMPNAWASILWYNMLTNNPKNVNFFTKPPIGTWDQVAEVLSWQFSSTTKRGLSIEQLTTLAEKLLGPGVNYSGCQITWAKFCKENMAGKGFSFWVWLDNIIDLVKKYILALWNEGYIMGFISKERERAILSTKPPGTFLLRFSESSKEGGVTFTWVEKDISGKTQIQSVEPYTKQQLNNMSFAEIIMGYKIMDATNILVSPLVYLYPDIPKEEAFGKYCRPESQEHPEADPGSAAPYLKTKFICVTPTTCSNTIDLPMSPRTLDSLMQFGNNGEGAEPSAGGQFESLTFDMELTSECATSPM
structure (smiles),measurement,setting,value
CCN(Cc1cccnc1)C(=O)c1cccc(Cl)c1[C@]1(C)C(=O)N(Cc2ccc(OC)cc2OC)c2ccc(Cl)cc21,AC50,[1],10.8 µM (active)
same,outcome,[2],inactive
same,AC50,[3],21.7 µM (active)
same,AC50,[4],22.3 µM (active)
same,outcome,[5],inactive
same,AC50,[6],16 µM (active)
same,outcome,[7],inactive
same,outcome,[8],inactive
same,AC50,[9],22.2 µM (active)
same,AC50,[10],25.3 µM (active)
c1ccc(C[n+]2cccc3ccccc32)cc1,outcome,[1],inactive
same,outcome,[2],inactive
same,AC50,[3],25 µM (active)
same,AC50,[4],31 µM (active)
same,outcome,[5],inactive
same,AC50,[6],13.6 µM (active)
same,outcome,[7],inactive
same,AC50,[8],20.5 µM (active)
same,AC50,[9],31.1 µM (active)
same,AC50,[10],32.4 µM (active)
CCCCCCCCCCCC[N+](C)(C)C,outcome,[1],inactive
same,outcome,[2],inactive
same,AC50,[3],91 µM (active)
same,AC50,[4],75.6 µM (active)
same,outcome,[5],inactive
same,AC50,[6],76.9 µM (active)
same,outcome,[7],inactive
same,outcome,[8],inactive
same,AC50,[9],88.1 µM (active)
same,AC50,[10],93.5 µM (active)
O=C=NCCCCCCN=C=O,outcome,[1],inactive
same,outcome,[2],inactive
same,outcome,[3],inactive
same,outcome,[4],inactive
same,outcome,[5],inactive
same,outcome,[6],inactive
same,outcome,[7],inactive
same,outcome,[8],inactive
same,outcome,[9],inactive
same,outcome,[10],inactive
Clc1cc(Cl)c2c(c1)N=C1CCCCCN1C2,outcome,[1],inactive
same,outcome,[2],inactive
same,outcome,[3],inactive
same,AC50,[4],12.6 µM (active)
same,outcome,[5],inactive
same,outcome,[6],inactive
same,outcome,[7],inactive
same,outcome,[8],inactive
same,outcome,[9],inactive
same,outcome,[10],inactive
CC(C)(C)c1cc(/C=C2\SC(N)=NC2=O)cc(C(C)(C)C)c1O,AC50,[1],96.5 µM (active)
same,AC50,[2],18.4 µM (active)
same,AC50,[3],25.3 µM (active)
same,AC50,[4],12.4 µM (active)
same,AC50,[5],15.8 µM (active)
same,AC50,[6],22.7 µM (active)
same,outcome,[7],inactive
same,outcome,[8],inactive
same,AC50,[9],24.9 µM (active)
same,AC50,[10],93.6 µM (active)
CCCCCCCCCC(=O)O,outcome,[1],inactive
same,outcome,[2],inactive
same,outcome,[3],inactive
same,outcome,[4],inactive
same,outcome,[5],inactive
same,outcome,[6],inactive
same,outcome,[7],inactive
same,outcome,[9],inactive
same,outcome,[10],inactive
CCCOC(=O)c1cc(O)c(O)c(O)c1,outcome,[1],inactive
same,outcome,[2],inactive
same,outcome,[3],inactive
same,AC50,[4],31.4 µM (active)
same,outcome,[5],inactive
same,outcome,[6],inactive
same,outcome,[7],inactive
same,outcome,[8],inactive
same,outcome,[9],inactive
same,outcome,[10],inactive
c1ccc2n[nH]nc2c1,outcome,[1],inactive
same,outcome,[2],inactive
same,outcome,[3],inactive
same,outcome,[4],inactive
same,outcome,[5],inactive
same,outcome,[6],inactive
same,outcome,[7],inactive
same,outcome,[8],inactive
same,outcome,[9],inactive
same,outcome,[10],inactive
Cc1ccc(C(C)C)cc1,outcome,[1],inactive
same,outcome,[2],inactive
same,outcome,[3],inactive
same,outcome,[4],inactive
same,outcome,[5],inactive
same,outcome,[6],inactive
same,outcome,[7],inactive
same,outcome,[8],inactive
same,outcome,[9],inactive
same,outcome,[10],inactive
CN1C(=O)CC[C@H]1c1cccnc1,outcome,[1],inactive
same,outcome,[2],inactive
same,outcome,[3],inactive
same,outcome,[4],inactive
same,outcome,[5],inactive
same,outcome,[6],inactive
same,outcome,[7],inactive
same,outcome,[8],inactive
same,outcome,[9],inactive
same,outcome,[10],inactive
CC(=O)N1CCN(c2ccc(OC[C@H]3CO[C@](Cn4ccnc4)(c4ccc(Cl)cc4Cl)O3)cc2)CC1,AC50,[1],76.6 µM (active)
same,AC50,[2],78.8 µM (active)
same,AC50,[3],13.3 µM (active)
same,AC50,[4],11 µM (active)
same,outcome,[5],inactive
same,AC50,[6],12 µM (active)
same,AC50,[7],30.8 µM (active)
same,AC50,[8],35 µM (active)
same,AC50,[9],22.8 µM (active)
same,AC50,[10],12.2 µM (active)
O=C1c2ccccc2C(=O)N1CCc1noc(-c2ccc(CN3CCCCCC3)s2)n1,outcome,[1],inactive
same,outcome,[2],inactive
same,outcome,[3],inactive
same,outcome,[4],inactive
same,outcome,[5],inactive
same,outcome,[6],inactive
same,outcome,[7],inactive
same,outcome,[8],inactive
same,outcome,[9],inactive
same,outcome,[10],inactive
CCCCCCCCCCCO,outcome,[1],inactive
same,outcome,[2],inactive
same,outcome,[3],inactive
same,outcome,[4],inactive
same,outcome,[5],inactive
same,outcome,[6],inactive
same,outcome,[7],inactive
same,outcome,[8],inactive
same,outcome,[9],inactive
same,outcome,[10],inactive
CCOC(=O)O[C@H](C)OC(=O)c1ccc2c(c1)cc(C(=O)NC1CCN(C(C)C)CC1)n2Cc1cc(-c2ccc(Cl)s2)on1,outcome,[1],inactive
same,outcome,[2],inactive
same,outcome,[3],inactive
same,outcome,[4],inactive
same,outcome,[5],inactive
same,outcome,[6],inactive
same,outcome,[7],inactive
same,outcome,[8],inactive
same,outcome,[9],inactive
same,outcome,[10],inactive
O=C(O)c1ccccc1C(=O)OCc1ccccc1,outcome,[1],inactive
same,outcome,[2],inactive
same,outcome,[3],inactive
same,AC50,[4],28.6 µM (active)
same,outcome,[5],inactive
same,outcome,[6],inactive
same,outcome,[7],inactive
same,outcome,[8],inactive
same,outcome,[9],inactive
same,outcome,[10],inactive
CCCCCCCCCCCCO,outcome,[1],inactive
same,outcome,[2],inactive
same,outcome,[3],inactive
same,outcome,[4],inactive
same,outcome,[5],inactive
same,outcome,[6],inactive
same,outcome,[7],inactive
same,outcome,[8],inactive
same,outcome,[9],inactive
same,outcome,[10],inactive
CCCCOC(=O)CC(CC(=O)OCCCC)(OC(C)=O)C(=O)OCCCC,outcome,[1],inactive
same,outcome,[2],inactive
same,outcome,[3],inactive
same,outcome,[4],inactive
same,outcome,[5],inactive
same,outcome,[6],inactive
same,outcome,[7],inactive
same,outcome,[8],inactive
same,outcome,[9],inactive
same,outcome,[10],inactive
CN(C[C@@H](CC[N+]12CCC(C3CCCCC3)(CC1)CC2)c1ccc(Cl)c(Cl)c1)C(=O)c1cc(C(F)(F)F)cc(C(F)(F)F)c1,AC50,[1],76.2 µM (active)
same,AC50,[2],71.1 µM (active)
same,AC50,[3],22.4 µM (active)
same,AC50,[4],82.4 µM (active)
same,outcome,[5],inactive
same,outcome,[6],inactive
same,AC50,[7],68.8 µM (active)
same,outcome,[8],inactive
same,AC50,[9],33.9 µM (active)
same,AC50,[10],68 µM (active)
